Test [1] is described as follows: IUF_NPC1b_proliferation_BrdU_72hr: Leibniz Research Institute for Environmental Medicine (IUF) 72-hour Neural Progenitor Cell Bromodeoxyuridine (BrdU) Proliferation Assay (NPC1b) (AID 2284207). The gist of the method:
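Proliferation of primary human neural progenitor cells: 72 h compound treatment at 37C, 5% CO2, pH 7.2-7.6, in EGF/FGF-containing medium. Readout is BrdU uptake (last 16 h) by chemiluminescent ELISA, normalised to DMSO.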

The nature of test [2]: IUF_NPC1a_proliferation_area_72hr: Leibniz Research Institute for Environmental Medicine (IUF) 72-hour Neural Progenitor Cell Proliferation Area Assay (NPC1a) (AID 2284208). The gist of the method:
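Proliferation is scored as sphere area gain in primary human fetal neural progenitors treated for 72 h in EGF/FGF-containing medium. Viability, LDH and BrdU readouts come from the same wells.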

Test [3] is described as follows: IUF_NPC1_viability_72hr: Viability Assessment at 72 hours in the Leibniz Research Institute for Environmental Medicine (IUF) Neural Progenitor Cell Proliferation Assay (NPC1) (AID 2284209). The gist of the method: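 hNPC spheres, 1/well, EGF+FGF medium, 37C/5% CO2; dosed day 0, 72 h, no re-dosing. Resazurin reduction (alamar blue) fluorescence; DMSO = negative control/baseline; growth-factor-free wells as positive control.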

A short description of test [4]: CCTE_Mundy_HCI_Cortical_Synap_Neur_Matur_NeuriteSpotCountPerNeuriteLength: CCTE's Synaptogenesis and Neurite Maturation Assay in rat cortical cells for Neurite Spot Count per Neurite Length, Mundy Lab (AID 2284210). The gist of the method: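 Primary rat cortical neurons, compound exposure DIV 7–12, 288.33 h endpoint. Hoechst, anti-MAP2 and anti-synaptophysin labelling; neurite-associated puncta per neurite length scored by automated imaging relative to DMSO controls.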

Test [5] in a line: CCTE_Mundy_HCI_Cortical_Synap_Neur_Matur_BPCount: CCTE's Synaptogenesis and Neurite Maturation Assay in rat cortical cells for Branch Point Count, Mundy Lab (AID 2284211). The gist of the method: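 Rat primary cortical cultures, AraC added DIV 5; chemicals dosed DIV 7 through DIV 12. Fixed cells stained for MAP2, synaptophysin and Hoechst; neurite branch points counted by automated high-content imaging, fitted relative to DMSO.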

Test [6] is described as follows: CCTE_Mundy_HCI_Cortical_NOG_NeuriteCount: CCTE's Neurite Outgrowth Assay in rat cortical cells for Neurite Count, Mundy Lab (AID 2284212).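 Also: cells fixed about two days after chemical exposure began.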 The gist of the method:
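Neurite number per cell from high-content imaging of betaIII-tubulin immunostaining, with Hoechst nuclear counterstain.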

Test [7] in a line: CCTE_Mundy_HCI_Cortical_NOG_NeuriteLength: CCTE's Neurite Outgrowth Assay in rat cortical cells for Neurite Length, Mundy Lab (AID 2284213). The gist of the method:
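Neurite length was read by high-content imaging of βIII-tubulin-labelled neurites in rat primary cortical cultures. Activity was fitted relative to DMSO.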

Test [8] in a line: CCTE_Mundy_HCI_Cortical_Synap_Neur_Matur_NeuriteLength: CCTE's Synaptogenesis and Neurite Maturation Assay in rat cortical cells for Neurite Length, Mundy Lab (AID 2284214). The gist of the method:
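Rat cortical neurons, AraC at DIV 5; compound + media change DIV 7, end DIV 12 (288.33 h). Fix, MAP2/synaptophysin/Hoechst immunostain, automated HCI of neurite length vs DMSO.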

Test [9] can be described thus: CCTE_Mundy_HCI_Cortical_Synap_Neur_Matur_NeuriteSpotCountPerNeuron: CCTE's Synaptogenesis and Neurite Maturation Assay in rat cortical cells for Neurite Spot Count per Neuron Count, Mundy Lab (AID 2284215). The gist of the method:
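Synapse density is scored as synaptophysin spots along neurites per neuron in fixed rat cortical neurons, measured at DIV 12 after chemical dosing at DIV 7. DMSO is the negative control and activity baseline.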

A short description of test [10]: CCTE_Mundy_HCI_Cortical_Synap_Neur_Matur_SynapseCount: CCTE's Synaptogenesis and Neurite Maturation Assay in rat cortical cells for Synapse Count, Mundy Lab (AID 2284218). The gist of the method:
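Primary rat cortical culture; AraC DIV 5 to arrest glia; compound + media change DIV 7; terminated DIV 12. PFA/Hoechst fix, anti-MAP2 + anti-synaptophysin immunostain; HCI synapse count/neuron; DMSO = baseline.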

The nature of test [11]: CCTE_Mundy_HCI_Cortical_Synap_Neur_Matur_NeuriteCount: CCTE's Synaptogenesis and Neurite Maturation Assay in rat cortical cells for Neurite Count, Mundy Lab (AID 2284222).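 Also: exposure from day 7 to day 12 in vitro with readout at day 12.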 The gist of the method: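 Chemical exposure runs DIV 7–12 in rat cortical cultures, glia suppressed by AraC at DIV 5; measurement is at DIV 12. Imaging-derived neurite counts are fitted against DMSO baseline.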

A short description of test [12]: CCTE_Mundy_HCI_Cortical_Synap_Neur_Matur_CellBodySpotCount: CCTE's Synaptogenesis and Neurite Maturation Assay in rat cortical cells for Cell Body Spot Count, Mundy Lab (AID 2284223). The gist of the method:
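Synapse number at neuronal cell bodies was quantified as synaptophysin puncta per neuron in rat cortical cultures exposed from DIV 7 to DIV 12. Values were normalised to DMSO.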

Test [13] can be described thus: BSK_BT_PBMCCytotoxicity: PBMC Cytotoxicity Assessment in the BioMAP Diversity Plus: BT Assay (AID 2284225).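 Also: PBMC viability measured by Alamar Blue dye reduction fluorescence.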 Conditions: primary human B cells with PBMC. The gist of the method:
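PBMC (75,000/well) pretreated with compound 1 h, then activated with SEB and TSST-1 (20 ng/mL each final), incubated 90 h; Alamar Blue added 6 h, fluorescence read at 546/580 nm. Fitted relative to DMSO.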

Read-out in test [14]: Secreted IgG (sIgG), gene 3500
Briefly: BSK_BT_sIgG: BioMAP Diversity Plus: BT Assay for Secreted IgG (sIgG) Biomarker Activity (AID 2284226). Conditions: primary human B cells with PBMC. The gist of the method:
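Read-out: ELISA for secreted IgG after 24 h of chemical exposure in a B cell plus PBMC co-culture. Values reflect upward-direction fitting against DMSO negative controls.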

The nature of test [15]: BSK_BT_Bcell_Proliferation: Viability Assessment in the BioMAP Diversity Plus: BT Assay for B cell Proliferation (AID 2284227). Conditions: primary human B cells with PBMC. The gist of the method:
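SRB-based protein staining (0.1% SRB after 10% TCA fixation, 560 nm) quantifies proliferation in human B cells co-cultured with PBMC, 72 h post-dosing, with signal gain scored relative to DMSO negative control.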

Read-out in test [16]: Interleukin 6 (IL6), IL6 (gene 3569)
Briefly: BSK_BT_xIL6: BioMAP Diversity Plus: BT Assay for Interleukin 6 (IL6) Biomarker Activity (AID 2284228). Conditions: primary human B cells with PBMC. The gist of the method: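 Chemical added to human B cell/PBMC co-culture → 24 h → supernatant IL-6 by Luminex xMAP → fit vs DMSO baseline, upward direction.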

Read-out in test [17]: Interleukin 17A (IL17A), IL17A (gene 3605)
Briefly: BSK_BT_xIL17A: BioMAP Diversity Plus: BT Assay for Interleukin 17A (IL17A) Biomarker Activity (AID 2284229). To be noted: primary human B cells with PBMC. The gist of the method:
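Chemicals were added to a human B cell and PBMC co-culture. After 24 h, secreted IL-17A was measured with Luminex xMAP. Curves were fitted in the positive direction, with DMSO wells as baseline.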

Read-out in test [18]: Tumor necrosis factor (Homo sapiens) (UniProt P01375)
Nature of the test: BSK_BT_xTNFa: BioMAP Diversity Plus: BT Assay for Tumor necrosis factor alpha (TNF-alpha) Biomarker Activity (AID 2284230). To be noted: primary human B cells with PBMC. The gist of the method: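 Compounds were added to a B cell plus PBMC co-culture, and after 24 h secreted TNF-alpha was quantified with Luminex xMAP technology, with responses fitted upward from the DMSO control.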

Test [19] can be described thus: CCTE_Mundy_HCI_hNP1_Pro_ResponderAvgInten: CCTE's Proliferation Assay in human neuroprogenitor cells, Mundy Lab (AID 2284224; active = hit-call score of the fitted dose curve at least 0.9, where 1 is the maximum;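 also: human neural progenitor cells hNP1 derived from WA09 embryonic stem cells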). The gist of the method:
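Proliferation was scored as BrdU labelling intensity in human neural progenitors derived from WA09 embryonic cells, measured 26.25 hours after chemical dosing. Activity was fitted relative to DMSO.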

Test [20] can be described thus: TAMU_PeakParms_SingleDonor1434_Chronotropy: Texas A&M University (TAMU) 1.5-hr Human Induced Pluripotent Stem Cell (iPSC)-derived Cardiomyocytes Calcium (Ca+2) Flux Assay for Cardiotoxicity: Chronotropy (changes in peak frequency) (AID 2284217). To be noted: actives raise or lower the signal. The gist of the method: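 Beat frequency of single-donor iPSC cardiomyocytes was recorded through a calcium-sensitive dye 1.5 hours after exposure to four concentrations up to 100 uM. An EC05 point of departure was derived.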

Molecules are shown by their SMILES. Values joined by “and” are separate entries in the source; they are usually repeats but may differ in a detail not shown here. Equal entries are not always repeated. Records with an inconclusive call do not appear. More than one record can exist for a structure, and the calls need not agree. Active and inactive are the calls of the source. The calls were made as follows, unless noted: active = hit-call score of the fitted dose curve at least 0.9, where 1 is the maximum; inactive = score below 0.9.

Chain of Tumor necrosis factor (Homo sapiens) (P01375 whole entry, looked up): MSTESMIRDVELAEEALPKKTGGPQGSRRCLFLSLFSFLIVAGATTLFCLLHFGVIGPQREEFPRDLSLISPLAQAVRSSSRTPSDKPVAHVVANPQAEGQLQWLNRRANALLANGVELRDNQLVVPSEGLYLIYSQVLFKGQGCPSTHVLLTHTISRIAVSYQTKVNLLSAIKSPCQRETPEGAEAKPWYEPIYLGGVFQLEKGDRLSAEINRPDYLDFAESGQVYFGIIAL

Consider `N[C@@H](CCC(=O)O)C(=O)O`, for which the outcome in test [1], in test [2], in [3], in test [4], in test [5] and in test [6] was inactive. In addition, the compound was called inactive in [7], in test [8], in test [9], in [10], in [11] and in test [12].

For the compound `OCCN1CCOCC1`, the outcome in test [13], in test [14], in test [15], in [16], in test [17] and in test [18] was inactive.

Regarding `O=S1(=O)CC(Cl)(Cl)C(Cl)(Cl)C1`, the concentration at half-maximal activity (AC50) (as a rule, the concentration at which the activity in the assay is half-maximal) in test [13] was 0.874 µM (active); in test [14], 0.329 µM (active); in test [15], 0.537 µM (active); in test [16], 0.416 µM (active); in test [17], 0.346 µM (active); in test [18], 0.749 µM (active).

As to `CC(=O)OCC=C(C)CCC=C(C)CCC=C(C)C`, the AC50 is 33.2 µM (active) in test [13]; 20 µM (active) in test [14]; 37.9 µM (active) in test [15]; 30.7 µM (active) in test [16]; 20 µM (active) in test [17]; 36.5 µM (active) in test [18].

For the compound `Nc1ccc(N)c([N+](=O)[O-])c1`, the result in [14], in test [15], in test [16], in test [17] and in test [18] was inactive.

Turning to `O=C(O)C(F)(F)OC(F)(F)C(F)(F)OC(F)(F)C(F)(F)C(F)(F)C(F)(F)F`, the AC50 in [13] is 22.1 µM (active). For the same compound, the outcome in test [13], in [14], in test [15], in [16], in [17] and in test [18] was inactive.

In the case of `CC(C)Cc1ccc(C(C)C(=O)O)cc1` (configuration not stated), the result in test [1], in [2], in test [3], in test [4], in test [5] and in test [6] was inactive. The call in test [7], in [8], in test [9], in [10], in [11] and in test [12] was inactive. Moreover, the compound was classed as inactive in test [19], in test [13], in [14], in [15], in test [16] and in test [17]. Also, in [18], the outcome was inactive.

As for `COc1ccccc1NC(=O)CC(C)=O`, the outcome in test [13], in [14], in test [15], in test [16], in [17] and in test [18] was inactive.

Take `CC(C)(C)c1cccc(O)c1`: the outcome in test [13], in test [14], in [15], in test [16], in test [17] and in test [18] was inactive.

Take `C=C(C)C(=O)OCCC(F)(F)C(F)(F)C(F)(F)C(F)(F)C(F)(F)C(F)(F)C(F)(F)C(F)(F)F`: the result in test [13], in test [14], in test [15], in [16], in [17] and in test [18] was inactive.

In the case of `CC(=O)OC(C)(C)C1CC=C(C)CC1` (configuration not stated), the result in test [13], in test [14], in test [15], in test [16], in test [17] and in test [18] was inactive.

For `OCC(F)(OC(F)(F)C(F)(OC(F)(F)C(F)(F)C(F)(F)F)C(F)(F)F)C(F)(F)F` (configuration not stated), the half-maximal activity concentration (AC50) in test [13] is 2.62 µM (active) and 5.68 µM (active); in [14] it was 5.29 µM (active); in [15], 3.33 µM (active); in test [18], 4.92 µM (active). In addition, the result in [14], in [15], in test [16], in test [17] and in test [18] was inactive.

With `N#CCCNCCC#N`, the outcome in test [4], in test [5], in test [6], in [7], in test [8] and in test [9] was inactive. In addition, the outcome in test [20], in test [10], in test [11] and in [12] was inactive.

For `CCOC(=O)CCCCCCCCC(=O)OCC`, the outcome in [13], in test [14], in test [15], in [16], in test [17] and in test [18] was inactive.

`CCCCCCCCCC(=O)OCC`: the result in [13], in test [14], in test [15], in test [16], in [17] and in test [18] was inactive.

For `CCCCCCCC1CCCC1=O` (configuration not stated), the result in test [13], in test [15], in test [16], in [17] and in test [18] was inactive. The half-maximal activity concentration (AC50) in test [14] is 2.5 µM (active).

Source of the values: PubChem BioAssay (EPA / NIEHS).
